In PubChem BioAssay (NCATS):
Results filed as inconclusive are left out. Values without a mark were called inactive. Active and inactive are the calls of the source. The call rests on the fitted dose curve; in most records, active means well fitted cell-killing curve with a large enough effect; inconclusive means small, poorly fitted or top-dose-only effect, or effect the other way; inactive means no such curve, though single readings can be large or run the other way. Where a SMILES comes first, the peptide text is derived from it. [ ]: non-standard residue; d: D form. pGlu = O=C1CC[C@@H](C(=O)O)N1

Experiment: qHTS assay to identify small molecule inhibitors of chordoma cells - UCH-1 (AID 1259355); further: nearly all actives have a fitted effect of over 55% in size
Details: UCH-1 chordoma viability, CellTiter-Glo, 48 h, combination, with auranofin plus four topoisomerase inhibitors; series mostly up to 46.1 µM; activity, negative = inhibition: at the top concentration
Method in brief: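 Luminescent ATP read-out (CellTiter-Glo, 30min at room temperature) measured viability of UCH-1 cells exposed for 48hr to test drugs at 15 concentrations, co-dosed with a five-agent combination of auranofin, camptothecin, doxorubicin, rubitecan and topotecan.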
On the % scale 0 is the no-effect control and ±100 the full control effect; potency means the concentration at half of the fitted maximal effect.

Row | SMILES | activity, negative = inhibition [%] | Potency
1 | CC(C)C[C@@H](NC(=O)[C@@H](O)[C@H](N)Cc1ccccc1)C(=O)O | -6.82 | –
2 | CC(C)(C)c1ccc(CN2CCN(C(c3ccccc3)c3ccc(Cl)cc3)CC2)cc1 (configuration not stated) | -11 | –
3 | COc1cc2c(cc1OC)[C@@H](c1ccccc1)CN(C)CC2 | -17.8 | –
4 | CC(=O)Nc1c(I)c(C(=O)O)c(I)c(N(C)C(C)=O)c1I | -3.42 | –
5 | CC(C)=CCC/C(C)=C/C=C/C(C)=C/C=C/C(C)=C/C=C/C=C(C)/C=C/C=C(C)/C=C/C=C(\C)CCC=C(C)C | -7.68 | –
6 | CC(CCc1ccc(O)cc1)NCC(O)c1ccc(O)cc1 (configuration not stated) | -1.16 | –
7 | C=C1CC[C@H](O)C/C1=C\C=C1/CCC[C@]2(C)[C@@H]([C@H](C)CCCC(C)C)CC[C@@H]12 | -15.4 | –
8 | CC(C)(C)NCC(O)c1ccc(O)c(CO)n1 (configuration not stated) | 7.85 | –
9 | CC(O)[C@H]1CC[C@H]2[C@@H]3CC[C@@H]4C[C@@H](O)CC[C@]4(C)[C@H]3CC[C@]12C (some centres not stated) | 1.94 | –
10 | CC1=CC(=C(c2ccc(N)cc2)c2ccc(N)cc2)C=CC1=N | – | 15.8 µM (active)
11 | CN1C(=O)C[C@@H](C(=O)N[C@@H](Cc2cnc[nH]2)C(=O)N2CCC[C@H]2C(N)=O)NC1=O | 1.42 | –
12 | COc1ccc(/C=C/C(=O)O)cc1 | -8.93 | –
13 | O[C@@H]([C@H](O)[C@H](O)CBr)[C@H](O)CBr | -40.3 | –
14 | COc1ccccc1N1CCN(CCCC(=O)c2ccc(F)cc2)CC1 | 3.89 | –
15 | COC(=O)[C@H]1[C@H]2C[C@@H]3c4[nH]c5cc(OC)ccc5c4CCN3C[C@H]2C[C@H](OC)[C@@H]1OC | -8.98 | –
16 | CCCCCc1ccc(C)cc1O | 4.7 | –
17 | Cc1cccc(C)c1NC(=O)NC1=CCCN1C | -8.44 | –
18 | CC(=O)OCC(=O)[C@@]1(O)CC[C@H]2[C@@H]3CCC4=CC(=O)CC[C@]4(C)C3=CC[C@@]21C | -11.1 | –
19 | NC(=O)C1c2ccccc2CCc2ccccc21 | -6.75 | –

Row | SMILES | activity, negative = inhibition [%] | Potency
20 | C[C@]12CC[C@@H]3c4ccc(O)cc4CC[C@H]3[C@@H]1CC[C@@H]2OP(=O)(O)O | -22.9 | –
21 | CC(C)CCCC(C)NC(C)C (configuration not stated) | -17.9 | –
22 | c1ccc(-n2cnnn2)cc1 | -19.5 | –
23 | COc1ccc2cc([C@H](C)CO)ccc2c1 | -2.36 | –
24 | CC[C@H](C)[C@H](NC(=O)[C@H](Cc1ccccc1)NC(=O)[C@H](C)NC(=O)[C@H](CC(=O)O)NC(=O)[C@H](CCCCN)NC(=O)[C@H](CO)NC(=O)[C@@H]1CCCN1C(=O)[C@@H]1CCC(=O)N1)C(=O)NCC(=O)N[C@@H](CC(C)C)C(=O)N[C@@H](CCSC)C(N)=O ([pGlu]PSKDAFIGLM-NH2) | -8.65 | –
25 | CCc1cn([C@H]2C[C@H](O)[C@@H](CO)O2)c(=O)[nH]c1=O | -7.53 | –
26 | C[C@@H]1C[C@H]2[C@@H]3CCC4=CC(=O)C=C[C@]4(C)[C@@]3(F)[C@@H](O)C[C@]2(C)[C@@]1(O)C(=O)COC(=O)c1cccc(S(=O)(=O)O)c1 | -23.3 | –
27 | O=C(O)c1ccc(OCCn2ccnc2)cc1 | -9.13 | –
28 | Oc1ccc(Cl)c2c1CCC2 | -5.93 | –
29 | O=C(CCCN1CCC(C(=O)c2ccc(F)cc2)CC1)c1ccc(F)cc1 | -6.59 | –
30 | NC(=O)CC[C@@H]1NC(=O)[C@H](Cc2ccccc2)NC(=O)[C@H](Cc2ccc(O)cc2)NC(=O)[C@@H](N)CSSC[C@@H](C(=O)N2CCC[C@H]2C(=O)N[C@@H](CCCN=C(N)N)C(=O)NCC(N)=O)NC(=O)[C@H](CC(N)=O)NC1=O | -4.7 | –
31 | O=C(/C=C/c1cccc(F)c1)NC1CC1 | -13.2 | –
32 | CC(C)(CO)[C@@H](O)C(=O)NCCC(=O)NCCSSCCNC(=O)CCNC(=O)[C@H](O)C(C)(C)CO | -3.19 | –
33 | C[N@+]12CCCC[C@@H]1CCC(=C(c1cccs1)c1cccs1)C2 | -6.73 | –
34 | CC[C@@]1([C@@H]2O[C@@H]([C@H]3O[C@@](O)(CO)[C@H](C)C[C@@H]3C)C[C@@H]2C)CC[C@H]([C@]2(C)CC[C@]3(C[C@H](O)[C@@H](C)[C@@H]([C@@H](C)[C@@H](OC)[C@H](C)C(=O)O)O3)O2)O1 (stereo in doubt) | – | 1.26 µM (active)
35 | CNC(=O)C[C@@H](N)C(=O)N[C@@H](C(=O)N[C@@H]1C(=O)N2[C@@H]1SC(C)(C)[C@@H]2C(=O)O)c1ccc(O)cc1 | -6.81 | –
36 | CC(=O)O[C@@H]1CC2CCC1(C)C2(C)C (some centres not stated) | 1.08 | –
37 | O=P(O)(O)OP(=O)(O)OP(=O)(O)O | 5.42 | –
